For 40 molecules, AC50 and outcome results are on record in PubChem BioAssay (EPA / NIEHS).

Each structure is given as a SMILES string. The source made the active and inactive calls. How the source made its calls: active means hit-call score of the fitted dose curve at least 0.9, where 1 is the maximum; inactive means score below 0.9.

A short description of this assay: ATG_TCF_b_cat_CIS: Attagene CIS-FACTORIAL HepG2 Assay for human T-Cell-Factor with beta-catenin (TCF/b-cat) (AID 2282965). The conditions noted are these: HepG2 TCF/beta-catenin cis-reporter transcription, actives raise or lower the signal. On the procedure:
ATG_CIS is a cell-based, multiplexed-readout assay that uses HepG2, a human liver cell line, with measurements taken at 24 hours after chemical dosing in a 24-well plate.ATG_TCF_b_cat_CIS is one of 52 assay component(s) measured or calculated from the ATG_CIS assay. It is designed to make measurements of mRNA induction, a form of inducible reporter, as detected with fluorescence intensity signals by Reverse transcription polymerase chain reaction (RT-PCR) and Capillary electrophoresis technology.Data from the assay component ATG_TCF_b_cat_CIS was analyzed into 1 assay endpoint. This assay endpoint, ATG_TCF_b_cat_CIS, was analyzed with bidirectional fitting relative to DMSO as the negative control and baseline of activity. Using a type of inducible reporter, measures of mRNA for gain or loss-of-signal activity can be used to understand the reporter gene at the transcription factor-level as they relate to the gene TCF7 and TCF7L2 and LEF1 and TCF7L1. Furthermore, this assay endpoint can be referred to as a primary readout, because this assay has produced multiple assay endpoints where this one serves a reporter gene function. To generalize the intended target to other relatable targets, this assay endpoint is annotated to the dna binding intended target family, where the subfamily is HMG box protein.
Human liver HepG2 cells are transiently transfected with multiple reporter transcription units (MRTUs) in 6-well plates using FuGene 6 reagent (Roche; 3 ml FuGene/1 mg DNA). The MRTU constructs are regulated by a cis-regulating element (promoter). […] A major difference between the CIS and TRANS system is that in CIS activities of endogenous TFs are measured, whereas the TRANS assay evaluates changes in activities of exogenous, chimeric NR-Gal4 proteins. […] At the end of 24 hour incubation, total RNA was isolated using TriZol reagent (Invitrogen). The isolated RNA is then reverse-transcribed using oligo(dT) primer and Mo-MLV reverse transcriptase (Invitrogen) with DNAse I (Ambion) treatment for 30 min. The one-tenth of the produced cDNA was amplified by PCR using Taq DNA polymerase (Invitrogen) and two reporter sequence-specific primers. The PCR products were fluorescently labeled by primer extension with 6-arboxyfluorescein (6-FAM) 5'-labeled reporter sequence-specific primer (2 min at 95 C, 20 s at 68 C and 10 min at 72 C) and these products were digested with 5U of HpaI (New England Biolabs) for 2h at 37 C. The fragments were purified using Qiaquick PCR columns (Qiagen), analyzed on an ABI 3130xL genetic analyzer (Applied Biosystems) with peak positions identified by using a set of X-rhodamine (ROX)-labeled MapMarker1000 molecular weight standards (BioVentures). The raw capillary electrophoresis data was processed using Attagraph software (Attagene).
The AC50 is the concentration at which the activity in the assay is half-maximal. With `O=C1OC(c2ccc(O)cc2)(c2ccc(O)cc2)c2ccccc21`, the AC50 was 27.5 µM (active).
Regarding `CCCCC(CC)COP(=O)(OCC(CC)CCCC)OCC(CC)CCCC` (stereo not given), the molecule was classed as inactive.
The same measure, in the same setting: next, `CC1=C(C)S(=O)(=O)CCS1(=O)=O`: “inactive”.
Turning to `CCCCCCC(CCCCCCCCCCC(=O)OCC(COC(C)=O)OC(C)=O)OC(C)=O` (stereo not given), the half-maximal activity concentration (AC50) is 50 µM (active).
As for `c1ccc2occc2c1`, the result was inactive.
The same measure, in the same setting: next, `O=C1c2c(O)cccc2Cc2cccc(O)c21`: “inactive”; `O=C1CCCCC1`: “inactive”.
Still for that read-out and setting: next, `CCCCCCC(C=O)=Cc1ccccc1`: “inactive”; `O=C(O)c1cccnc1`: “inactive”.
On to `Cc1ccc(C(C)(C)C)c(O)c1`, for which the half-maximal activity concentration (AC50) was 161 µM (active).
Take `CN(C)C(=O)NC1(c2ccccc2)CCN(CC[C@@]2(c3ccc(F)c(F)c3)CN(C(=O)c3ccccc3)CCO2)CC1`: the AC50 is 100 µM (active).
With `CC(C)c1cccc(C(C)C)c1`, the result was inactive.
On to `CCCC(=O)O`, for which the outcome was inactive.
Still for that read-out and setting: then `CC(=O)OCC(COC(C)=O)OC(C)=O`, with “inactive”; and `O=C(Oc1ccccc1)c1cccc(C(=O)Oc2ccccc2)c1`, with “inactive”.
`CCCCCCCCCCCCCCCCO`: the AC50 is 159 µM (active).
In the case of `CCCCOC(=O)CCCCC(=O)OCCCC`, the result was inactive.
Same read-out and setting: next, `CC(C)c1cccc(C(C)C)c1NC(=O)NS(=O)(=O)c1cc(C(C)(C)O)co1`: “inactive”.
As for `COC(=O)[C@H]1[C@H]2C[C@@H]3c4[nH]c5cc(OC)ccc5c4CCN3C[C@H]2C[C@@H](OC(=O)c2cc(OC)c(OC)c(OC)c2)[C@@H]1OC`, the AC50 is 7.31 µM (active).
With `CN(C)C(=O)NC1(c2ccccc2)CCN(CCC[C@]2(c3ccc(Cl)c(Cl)c3)CCCN(C(=O)c3ccccc3)C2)CC1`, the molecule was called inactive.
Same read-out and setting: then `NCCOCCOCCN`, with “inactive”; and `Cc1cc(Cc2ccc(N)c(C)c2)ccc1N`, with “inactive”; and `CCCCC(CC)CO` (stereo not given), with “inactive”.
Take `Nc1nc(Cl)nc2c1ncn2[C@H]1C[C@H](O)[C@@H](CO)O1`: the molecule was classed as inactive.
As to `CCc1nc(N)nc(N)c1-c1ccc(Cl)cc1`, the AC50 is 60.1 µM (active).
Same read-out and setting: next, `Cc1c(C)c2c(c(C)c1O)CCC(C)(COc1ccc(CC3SC(=O)NC3=O)cc1)O2` (stereo not given): 18.5 µM (active).
As for `C/C=C/c1ccc(OC)cc1`, the result was inactive.
The same measure, in the same setting: then `CC(C)OC(=O)C(C)(C)Oc1ccc(C(=O)c2ccc(Cl)cc2)cc1`, with “inactive”; and `Oc1ccc(O)cc1`, with “inactive”.
For the molecule `CCc1cc(C2=C(C(=O)O)N(c3ccccc3C(F)(F)F)S(=O)(=O)c3ccccc32)cc2c1OCO2`, the AC50 was 122 µM (active).
As to `C=CCc1ccc(OC)c(OC)c1`, the molecule was classed as inactive.
As to `CCCCCCCCCCCCCCOS(=O)(=O)O`, the outcome was inactive.
On the same count and under the same terms, then `N[C@@H](Cc1c[nH]c2ccccc12)C(=O)O`, with “inactive”; and `Cc1ccc(-c2cc(C(F)(F)F)nn2-c2ccc(S(N)(=O)=O)cc2)cc1`, with “inactive”.
With `CCN(CC)CCOc1ccc(C(=C(Cl)c2ccccc2)c2ccccc2)cc1`, the outcome was inactive.
Same read-out and setting: next, `CC(=O)CC(c1ccccc1)c1c(O)c2ccccc2oc1=O` (stereo not given): “inactive”; `CC1(C)C(=O)NC(=O)N1CO`: “inactive”.
As to `CC(=O)[C@@]1(O)CC[C@H]2[C@@H]3CCC4=CC(=O)CC[C@]4(C)[C@H]3CC[C@@]21C`, the call was inactive.
In the case of `CC(C)COC(=O)CCCCC(=O)OCC(C)C`, the molecule was called inactive.
The same measure, in the same setting: then `Cc1cc(SC2=C(O)C[C@@](CCc3ccc(N)cc3)(C(C)C)OC2=O)c(C(C)(C)C)cc1CO`, with “inactive”.
